Screens from PubChem BioAssay.
A selection: hits, their analogues and other compounds. The true share with any hit is near 3%.
PLK1 PBD inh – qHTS for Inhibitors of PLK1-PDB (polo-like kinase 1 - polo-box domain): Primary Screen | Serine/threonine-protein kinase PLK1 (Homo sapiens), P53350 | Plk1 PBD binding of FITC phosphopeptide, fluorescence polarization | Potency, µM, hits mostly inhibitors | 360,000 tested, 2.8% active | AID 720504, 2013; further: series mostly up to about 57 µM; nearly all actives have a fitted effect of over 65% in size
Target sequence (P53350 whole entry, looked up, the tested form may be a part): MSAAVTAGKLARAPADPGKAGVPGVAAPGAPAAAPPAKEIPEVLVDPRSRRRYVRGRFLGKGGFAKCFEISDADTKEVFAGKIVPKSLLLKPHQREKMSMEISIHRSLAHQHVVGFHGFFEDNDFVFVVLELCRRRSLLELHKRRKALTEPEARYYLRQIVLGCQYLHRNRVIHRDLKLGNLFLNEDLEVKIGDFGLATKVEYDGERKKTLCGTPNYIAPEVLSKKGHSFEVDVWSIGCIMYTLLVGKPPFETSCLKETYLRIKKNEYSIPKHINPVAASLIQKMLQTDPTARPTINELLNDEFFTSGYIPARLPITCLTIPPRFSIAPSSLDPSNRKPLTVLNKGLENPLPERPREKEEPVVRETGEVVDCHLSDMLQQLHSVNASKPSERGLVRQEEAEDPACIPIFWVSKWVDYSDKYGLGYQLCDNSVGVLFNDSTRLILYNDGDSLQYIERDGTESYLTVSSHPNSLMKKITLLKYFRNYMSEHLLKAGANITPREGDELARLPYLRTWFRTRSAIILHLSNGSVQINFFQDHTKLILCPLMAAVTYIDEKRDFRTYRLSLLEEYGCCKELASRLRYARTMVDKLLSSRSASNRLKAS
USP1-UAF1 inh – Inhibitors of USP1/UAF1: Primary Screen | Ubiquitin carboxyl-terminal hydrolase 1 (Homo sapiens), O94782 | recombinant USP1/UAF1, Ub-Rhodamine cleavage fluorescence | Potency, µM (highest dose often 57.1 µM), actives largely listed as inhibitors | 390,000 tested, 0.23% active | AID 743255, 2014; further: nearly all actives have a fitted effect of over 60% in size
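USP1/UAF1 complex at 1 nM was preincubated with compound for 15 min at room temperature, then Ub-Rho substrate (150nM final) was added. Fluorescence (480/540 nm) was read kinetically, 6 reads every 60 seconds.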
GCN5L2 inh – qHTS Assay for Inhibitors of GCN5L2; GCN5L2 HAT assay, ThioGlo1 CoA-SH fluorescence; Potency, µM (titrated, usually from 58.9 µM), actives largely listed as inhibitors; 390,000 tested, 0.21% active
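Fluorescence readout, Ex340nm/Em540nm: ThioGlo1 (50uM final) reacts with free CoA thiol released as 20nM GCN5L2 acetylates H3(1-25) peptide (75uM) using acetyl-CoA (70uM). Compound and enzyme sat 15 min beforehand; 20 min room-temperature reaction.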
PTAP TSG101 blk – qHTS Assay for Iinhibitors of HIV-1 Budding by Blocking the Interaction of PTAP/TSG101 | Fluorescence polarization, FITC-PTAP peptide / Tsg101 binding | 340,000 tested, under 10 active | AID 493005, 2010 | Potency, µM (series often up to 115 µM), most hits filed as inhibitors; active means well fitted inhibition curve with a large enough effect in the main read-out, with a control signal flat, not every such curve was filed as active; inconclusive means small, poorly fitted or top-dose-only effect, or effect the other way, or a change in a side signal; inactive means no such curve, though single readings can be large or run the other way
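Fluorescence anisotropy tracks displacement of a FITC-tagged PTAP peptide (50 nM) from the Tsg101 binding domain (10 uM), following a 20 min room-temperature incubation at pH 7.5.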
VDR inhibitor – Inhibitors of the vitamin D receptor (VDR): qHTS | Potency, µM, most hits filed as inhibitors | 400,000 tested, 0.93% active | Vitamin D3 receptor (Homo sapiens), P11473 | VDR-SRC2-3 peptide fluorescence polarization, 2 h | AID 504847, 2011
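FP read-out; VDR + SRC2-3 coactivator peptide; 23 nl compound by pintool; 2 h RT incubation; reagents held at 4 deg C, protected from light.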
A number is an active result. Unless noted, the call rests on the fitted dose curve; in most records, active means well fitted curve in the direction sought with a large enough effect; inconclusive means small, poorly fitted or top-dose-only effect, or another doubt; inactive means no such curve, though single readings can be large; an effect the other way counts as inactive or inconclusive.

Cc1ccc(N2C(=O)CC(Sc3ncn[nH]3)C2=O)cc1C (stereo unspecified) was read as PLK1 PBD inh 30µM, USP1-UAF1 inh inactive, GCN5L2 inh inactive, PTAP TSG101 blk inactive and VDR inhibitor inactive.
Screening COc1ccc(C)cc1NC(=O)Cc1csc(NC(=O)Nc2ccccc2OC)n1 returned PLK1 PBD inh 29.9µM and USP1-UAF1 inh inactive.
Screening O=C(NCc1ccccc1Cl)c1ccc(CS(=O)(=O)c2ccc(Br)cc2)o1 returned USP1-UAF1 inh inactive, GCN5L2 inh inactive and VDR inhibitor inactive.
Screening CCOC(=O)N1CCN(C(=O)CSc2ccccc2)CC1 returned PLK1 PBD inh 15µM, USP1-UAF1 inh inactive, GCN5L2 inh inactive, PTAP TSG101 blk inactive and VDR inhibitor inactive.
COc1cc(/C=N/NC(=O)/C(=C/c2ccccc2)CCO)ccc1O was read as PLK1 PBD inh inactive, USP1-UAF1 inh inactive, GCN5L2 inh inactive, PTAP TSG101 blk inactive and VDR inhibitor inactive.
`COc1ccc(NC(=O)c2oc3ccccc3c2NC(=O)Cc2cccs2)cc1` gave USP1-UAF1 inh inactive, GCN5L2 inh inactive and VDR inhibitor inactive.
`O=C(O)COc1ccccc1C1C2C(=O)N(c3ccc(F)cc3)C(=O)C2ON1c1ccccc1` (stereo unspecified) gave PLK1 PBD inh 27µM, USP1-UAF1 inh inactive, GCN5L2 inh inactive, PTAP TSG101 blk inactive and VDR inhibitor inactive.
For CC(C)c1ccc(OCC(=O)NCCO)cc1 the results were PLK1 PBD inh 27µM, USP1-UAF1 inh inactive, GCN5L2 inh inactive, PTAP TSG101 blk inactive and VDR inhibitor inconclusive.
C=Cc1c(C)c2cc3[nH]c(cc4nc(cc5nc(cc1[nH]2)C(C)=C5CCC(=O)O)C(CCC(=O)O)=C4C)c(C)c3C=C was read as PLK1 PBD inh 13µM, USP1-UAF1 inh inconclusive, GCN5L2 inh inactive, PTAP TSG101 blk inactive and VDR inhibitor 14µM.
Screening COc1ccc(S(=O)(=O)c2cc(NS(=O)(=O)c3ccc(Cl)cc3)c(C)c(C)c2O)cc1 returned USP1-UAF1 inh inactive, GCN5L2 inh inactive and VDR inhibitor inactive.
For CCN(CCO)c1ccc(N=Nc2cc(C)[nH]n2)cc1 the results were PLK1 PBD inh inactive, USP1-UAF1 inh inactive, GCN5L2 inh inactive, PTAP TSG101 blk inactive and VDR inhibitor inactive.
CC(=O)c1ccccc1C(=O)N1CCCC(CNC(=O)c2ccccc2Cl)C1 (stereo unspecified) was read as PLK1 PBD inh 27µM, USP1-UAF1 inh inactive, GCN5L2 inh inactive, PTAP TSG101 blk inactive and VDR inhibitor inconclusive.
Screening COc1ccc(OC)c(CCNc2ncnc3onc(-c4ccc(Cl)cc4)c23)c1 returned USP1-UAF1 inh inactive, GCN5L2 inh inactive and VDR inhibitor inactive.
`O=c1oc2c(CN3CCCCC3)c(O)ccc2cc1-c1nc2ccccc2[nH]1` gave PLK1 PBD inh 27µM, USP1-UAF1 inh 28µM, GCN5L2 inh inactive, PTAP TSG101 blk inconclusive and VDR inhibitor inactive.
For O=C(CNc1cccc(S(=O)(=O)N2CCCC2)c1)Nc1ccc(C(F)(F)F)cc1 the results were PLK1 PBD inh inactive, USP1-UAF1 inh inactive, GCN5L2 inh inactive, PTAP TSG101 blk inactive and VDR inhibitor inactive.
Screening CCOC(=O)CC(=O)CSc1n[nH]c(=O)[nH]c1=O returned PLK1 PBD inh inactive, USP1-UAF1 inh inactive, GCN5L2 inh inactive, PTAP TSG101 blk inactive and VDR inhibitor inactive.
Screening COc1ccccc1-c1c(C)nn2c(N3CCN(c4ccccc4OC)CC3)cc(C)nc12 returned PLK1 PBD inh 21µM, USP1-UAF1 inh inactive, GCN5L2 inh inactive, PTAP TSG101 blk inactive and VDR inhibitor inactive.
Screening Cc1nn(-c2ccccc2)c(Cl)c1C1C(C#N)=C(N)Oc2n[nH]c(C)c21 (stereo unspecified) returned PLK1 PBD inh 24µM, USP1-UAF1 inh inactive, GCN5L2 inh inactive, PTAP TSG101 blk inactive and VDR inhibitor inactive.
O=C1CN(C(=O)COc2ccc(Cl)cc2)C(c2ccc(F)cc2)c2cc(Br)ccc2N1 (stereo unspecified) was read as USP1-UAF1 inh inactive, GCN5L2 inh inactive and VDR inhibitor inactive.
Cc1ccc(C)c(NC(=S)NNC(=O)c2ccco2)c1 was read as PLK1 PBD inh 18.9µM, USP1-UAF1 inh inactive, GCN5L2 inh inactive, PTAP TSG101 blk inactive and VDR inhibitor inactive.
Screening Cc1cccc(Cn2cc(S(=O)(=O)c3ccc(Cl)cc3)c(=O)c3cc4c(cc32)OCO4)c1 returned USP1-UAF1 inh inactive, GCN5L2 inh inactive and VDR inhibitor inactive.
